Bioassay records: PubChem BioAssay, several laboratories
The list is not random: actives were taken first. Their share in the collection is about 3.2%.
esBAF inh = Bmi1 luciferase reporter increase in mESCs, primary screen, esBAF inhibitor project, mouse ES cells, Bmi1 luciferase knock-in, single point; 2% of 350,000 active; 24 h; 100% = twice the neutral-well signal; reporter increase, % at 12.5 µM; in the data active = activation above about 40%; inconclusive = no clear call, values can overlap the other calls;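 also: a rise in the Bmi1 reporter signal indicates esBAF inhibition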
CDK5 inh = inhibitors of human CDK5/p35 kinase, primary screen, biochemical, single concentration; inhibition, % at 10 µM; 0.01% of 330,000 active; Recombinant CDK5/p35, ADP-Glo luminescence, 60 min; AID 488839, 2010; Cyclin-dependent kinase 5 (Homo sapiens) + Cyclin-dependent kinase 5 activator 1 (Homo …;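 active = highest replicate inhibition of at least 50% and at least 75% of replicates reaching 50%; inconclusive = only one of the two criteria met; inactive = both criteria failed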
DYRK1A inh = rat Dyrk1A kinase inhibitors, primary screen, biochemical, single point, plate reader. Dual specificity tyrosine-phosphorylation-regulated kinase 1A (Rattus norvegicus), Q63470. ADP-Glo luminescence, NFATc1 peptide. inhibition, % at 12.5 µM. 0.43% of 310,000 active. AID 504441, 2011; in the data active = inhibition above about 50%
dFosB activator = activators of delta FosB homodimer, primary screen, biochemical, fluorescence polarization, TAMRA-CDK5 oligo, single point. Protein FosB (Mus musculus), P13346. purified delta FosB; percent of positive-control signal above neutral wells. activation, % at 25 µM. 0.99% of 340,000 active;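 active = mean activation above about 17%, with every replicate also reaching it, limit read from the data, passing the limit was not always enough; inconclusive = only one of the two conditions met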
Target sequence (P13346 whole entry, looked up): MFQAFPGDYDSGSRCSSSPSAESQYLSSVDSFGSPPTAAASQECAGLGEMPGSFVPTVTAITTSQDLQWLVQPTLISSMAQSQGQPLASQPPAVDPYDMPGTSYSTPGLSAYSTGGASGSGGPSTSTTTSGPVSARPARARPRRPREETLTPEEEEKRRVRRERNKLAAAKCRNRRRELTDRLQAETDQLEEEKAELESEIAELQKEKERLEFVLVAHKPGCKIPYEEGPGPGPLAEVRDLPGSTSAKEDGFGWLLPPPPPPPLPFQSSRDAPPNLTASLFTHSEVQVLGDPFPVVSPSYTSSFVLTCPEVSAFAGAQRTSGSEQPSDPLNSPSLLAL
Rtt109 HAT inh = inhibitors of C. albicans Rtt109/Vps75 HAT, primary screen, biochemical, ThioGlo CoA-SH fluorescence, plate reader. inhibition, % at 34.9 µM. 0.16% of 330,000 active. Histone acetyltransferase RTT109 (Candida albicans (strain SC5314 / ATCC MYA-2876)), …. AID 540336, 2011. purified Rtt109/Vps75, 4 h;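 active = inhibition of at least 50% in every replicate; inconclusive = best replicate reaches 50% inhibition but some replicates fall short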
Target sequence (Q5AAJ8 whole entry, looked up): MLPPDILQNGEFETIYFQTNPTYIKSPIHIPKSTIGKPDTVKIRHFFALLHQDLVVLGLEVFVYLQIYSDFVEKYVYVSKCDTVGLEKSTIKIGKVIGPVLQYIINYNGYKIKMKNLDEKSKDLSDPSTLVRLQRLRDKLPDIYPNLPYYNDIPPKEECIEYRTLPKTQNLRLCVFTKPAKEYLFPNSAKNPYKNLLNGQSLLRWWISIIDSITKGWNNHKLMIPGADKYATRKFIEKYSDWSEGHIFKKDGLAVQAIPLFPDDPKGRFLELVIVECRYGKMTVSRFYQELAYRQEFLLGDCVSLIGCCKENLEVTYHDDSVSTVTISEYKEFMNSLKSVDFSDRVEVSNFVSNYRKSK
SMARCA2 act = SMARCA2 (BRM) function activators, primary screen, cell-based, luminescence, high throughput; MG213 cells, MMTV-luciferase reporter, dexamethasone, overnight; activation, % at 9.1 µM; 1% of 370,000 active; in the data active = activation above about 7.8%
Large screens that a line does not name were inactive.

CCC(=O)N[C@H]1CC[C@@H](CCn2cc(-c3cccc(OC)c3)nn2)O[C@@H]1CO	none (no result: CDK5 inh, DYRK1A inh, dFosB activator, Rtt109 HAT inh, SMARCA2 act)
CSC1=NSC2=NC(=O)/C(=C/c3coc4ccccc4c3=O)C(=N)N12	none
CCN(CC)C(=O)c1cc2c(=O)c3cc(Cl)ccc3oc2nc1C	esBAF inh 45.2
CCOC(=O)C1=C(C)NC(=S)N(C(C)=O)C1c1ccc(OC)c(OC)c1 (stereo unspecified)	none (no result: esBAF inh)
CC(=O)NCc1ccc(-c2nc3ccccc3s2)cc1	none (no result: Rtt109 HAT inh)
COc1cccc(C(=O)Nc2ccc3ccccc3c2)c1	none
Cc1ccc(S(=O)(=O)CCC(=O)NCCN2C(=O)S/C(=C\c3ccccc3)C2=O)cc1	esBAF inh 45
O=C(NC1CCCCCCC1)c1ccccc1O	esBAF inh 92
CC(C)c1ccc(N(C(=O)c2csnn2)C(C(=O)NC(C)(C)C)c2ccncc2)cc1 (stereo unspecified)	esBAF inh 57.9
C[C@@H]1CN([C@H](C)CO)C(=O)Cc2cc(NC(=O)Nc3ccc4c(c3)OCO4)ccc2O[C@H]1CN(C)Cc1ccc2c(c1)OCO2	none (no result: CDK5 inh, DYRK1A inh, dFosB activator, Rtt109 HAT inh, SMARCA2 act)
COc1ccccc1-c1ccc2c(c1)[C@H]1[C@H](CCN1S(=O)(=O)c1cccc(C)c1)[C@@H](CO)N2	none (no result: CDK5 inh, DYRK1A inh, dFosB activator, Rtt109 HAT inh, SMARCA2 act)
O=C(Nc1ccc(N2CCOCC2)c(Cl)c1)c1cccnc1	none
Cc1ccc(-c2cc(C(=O)N3CCN(c4ccc(O)cc4)CC3)c3ccccc3n2)cc1	none
CN(C)c1ccc(-n2cc3c(=O)n(C)c(=O)n(C)c3c2)cc1	esBAF inh 71
Cc1ccc(S(=O)(=O)N[C@H]2C=C[C@@H](CC(=O)N3CCc4ccccc4C3)O[C@H]2CO)cc1	none (no result: CDK5 inh, DYRK1A inh, dFosB activator, Rtt109 HAT inh, SMARCA2 act)
O=C(NC(=S)NC1CCS(=O)(=O)C1)c1ccccc1 (stereo unspecified)	none (no result: esBAF inh)
CC(C)S(=O)(=O)N1CCCC(c2cc(C(=O)Nc3ccc(F)c(Cl)c3)no2)C1 (stereo unspecified)	esBAF inh 47.9 (no result: CDK5 inh, DYRK1A inh, dFosB activator, Rtt109 HAT inh)
CC(C)CNC(=O)C(=O)N/N=C/c1cccs1	none
CCOc1cc(/C=N/NC(=O)CSc2nncn2C)ccc1OCc1cccc(C)c1	Rtt109 HAT inh 50.3 (no result: esBAF inh)
COc1cccc(S(=O)(=O)Nc2ccc3c(c2)OC[C@H](C)N(Cc2ccccc2F)C[C@@H](C)[C@@H](OC)CN(C)C3=O)c1	none (no result: CDK5 inh, DYRK1A inh, dFosB activator, Rtt109 HAT inh, SMARCA2 act)
Cc1ccc(C(=O)Nc2nc(=O)n(C(=O)c3ccccc3C)s2)cc1	esBAF inh 60.2
O=C(N/N=C/c1cccs1)c1ccc2ccccc2c1	esBAF inh 77
Cc1ccc(NC(=O)c2nc[nH]c2C(=O)NCCN(CCNC(=O)c2[nH]cnc2C(=O)Nc2ccc(C)cc2)CCNC(=O)c2[nH]cnc2C(=O)Nc2ccc(C)cc2)cc1	dFosB activator 48
COc1ccccc1CN1C[C@H](C)[C@@H](OC)CN(C)C(=O)c2ccc(NC(C)=O)cc2OC[C@H]1C	none (no result: CDK5 inh, DYRK1A inh, dFosB activator, Rtt109 HAT inh, SMARCA2 act)
CC(=O)c1ccc(N2CCN(C(=S)NCc3ccco3)CC2)cc1	none
COc1cc(/C=N/N(C)c2ccccc2)cc(Cl)c1O	esBAF inh 50.3
COc1ccc(Br)cc1CN(C)CC(=O)NCCc1ccccc1	none
O=C(NCC1CC1)c1ccc2c3n(nc2c1)-c1ccc(Cl)cc1CO3	esBAF inh 44
CCOC(=O)c1cc2ccc3ccccc3c2s1	esBAF inh 75
O=C(Nc1ccccc1)N1CCc2ccccc2C1	esBAF inh 44.5
O=S(=O)(Nc1cccc(-c2ccc(N3CCCCCC3)nn2)c1)c1ccccc1Cl	esBAF inh 44 (no result: CDK5 inh, DYRK1A inh)
O=C(Nc1ccc(F)c(Cl)c1)c1cc(C2CCCN(S(=O)(=O)c3cccs3)C2)on1 (stereo unspecified)	none (no result: CDK5 inh, DYRK1A inh, dFosB activator, Rtt109 HAT inh)
COc1ccc2cc(C(=O)OC(C)C)sc(=O)c2c1OC	esBAF inh 53
O=C(NCCc1cccs1)C1CC(c2ccccc2[N+](=O)[O-])=NO1 (stereo unspecified)	esBAF inh 65.7
COc1ccc(C(=O)Nc2cc3c(cc2Cl)OCCCO3)cc1	esBAF inh 59
Cc1ccc(C(=O)Nc2cc3c(cc2Cl)OCCCO3)cc1	esBAF inh 69
CN(Cc1c(C(=O)N/N=C/c2ccc(O)cc2)nnn1-c1nonc1N)C1CCCCC1	dFosB activator 28.6
COc1cccc(C(=O)NC(=S)Nc2ccc3[nH]c(=O)[nH]c3c2)c1	none
O=C(Nc1ccc(Cl)cc1)c1ccc2ncsc2c1	esBAF inh 64.9
CN(C)CCCNC(=O)C[C@@H]1CC[C@H]2[C@H](COc3ccc(NC(=O)c4ccccc4F)cc3C(=O)N2C)O1	none (no result: CDK5 inh, DYRK1A inh, dFosB activator, Rtt109 HAT inh, SMARCA2 act)
CC(/C=C/c1ccccc1)=N\Nc1ccccc1[N+](=O)[O-]	esBAF inh 44
CCOc1ccc(NC(=O)c2ccccc2OCC(=O)c2ccccc2)cc1	esBAF inh 43.8
COC(=O)c1cc2c(ccn2-c2ccc(F)cc2)n1CC(=O)C(C)(C)C	Rtt109 HAT inh 54 (no result: esBAF inh)
Cc1ccccc1Nc1nc(N)nc(COC(=O)c2cccn2C)n1	esBAF inh 48.2
COc1ccc(CN(C)C[C@@H]2Oc3ccc(NS(C)(=O)=O)cc3C(=O)N([C@H](C)CO)C[C@@H]2C)cc1	none (no result: CDK5 inh, DYRK1A inh, dFosB activator, Rtt109 HAT inh, SMARCA2 act)
O=C(C[C@@H]1CC[C@@H]2[C@H](COC[C@H](O)CN2C(=O)C2CCOCC2)O1)NCc1ccncc1	none (no result: CDK5 inh, DYRK1A inh, dFosB activator, Rtt109 HAT inh, SMARCA2 act)
CCCN1CCN(CCCNC(=S)Nc2ccc3nc(N4CCN(CC)CC4)cc(C)c3c2)CC1	none
CCCCC(=O)c1c(O)c2ccccc2oc1=O	esBAF inh 58.5
CCS(=O)(=O)N1Cc2ccccc2CC1C(=O)Nc1ccc(OC)cc1 (stereo unspecified)	none (no result: esBAF inh)
Nc1ccc(C(=O)O)cc1[N+](=O)[O-]	none (no result: DYRK1A inh)
COc1ccc(OCC(=O)Nc2cccc(-c3nc4ccccc4[nH]3)c2)cc1	none
O=[N+]([O-])c1cccnc1NCCc1ccccc1	esBAF inh 73.4
O=C(Cc1ccncc1)NCC[C@H]1CC[C@H](NC(=O)C2CCCCC2)[C@H](CO)O1	none (no result: CDK5 inh, DYRK1A inh, dFosB activator, Rtt109 HAT inh, SMARCA2 act)
Cn1c(SCc2ccccc2Cl)nc2ccccc21	none (no result: esBAF inh)
C/C=C/c1ccc2c(c1)O[C@@H](CN(C)C(=O)COC)[C@H](C)CN([C@H](C)CO)S2(=O)=O	none (no result: CDK5 inh, DYRK1A inh, dFosB activator, Rtt109 HAT inh, SMARCA2 act)
CN(C)c1ccc(CCc2ccc(N)cc2)cc1	none
CO[C@@H]1CN(C)C(=O)c2ccc(NC(=O)C3CC3)cc2OC[C@H](C)N(CC2CC2)C[C@@H]1C	none (no result: CDK5 inh, DYRK1A inh, dFosB activator, Rtt109 HAT inh, SMARCA2 act)
C[C@H]1CN([C@@H](C)CO)C(=O)c2cc(NS(=O)(=O)c3cccs3)ccc2O[C@H]1CN(C)Cc1ccncc1	none (no result: CDK5 inh, DYRK1A inh, dFosB activator, Rtt109 HAT inh, SMARCA2 act)
O=C(Cc1ccccc1)NCC1COc2ccccc2O1 (stereo unspecified)	none (no result: esBAF inh)
CCN1CCN(c2cc(C)c3cc(NC(=S)NCCCN4CCc5ccccc5C4)ccc3n2)CC1	dFosB activator 36.7
CCN1C(=O)[C@H]2[C@@H](c3ccc(C)cc3)N3C(=O)N(c4ccc(C)cc4)C(=O)[C@@]3(CC)[C@H]2C1=O	esBAF inh 46.8
Cc1ccc(/C=N/N=C/c2ccc(C)cc2)cc1	esBAF inh 56.9
